KB-3-1 tox: qHTS assay for MDR1-selective chemotherapeutics: Primary screen using the parental adenocarcinoma cell KB-3-1; KB-3-1 viability, CellTiter-Glo ATP luminescence, 72 h; hit rate 1.4% among 400,000; Potency, µM (doses to about 46.1 µM), usual class: cytotoxic; also: nearly all actives have a fitted effect of over 60% in size
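KB-3-1 parental drug-naive adenocarcinoma cells in DMEM/10% FBS, incubated 72 h at 37 C with pin-transferred compounds across a concentration series. Viability by CellTiter-Glo luminescence; concentration-response curves fitted after normalization.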
HT1080NT lethal: qHTS for induction of synthetic lethality in tumor cells producing 2HG: qHTS for the HT-1080-NT fibrosarcoma cell line; HT-1080-NT fibrosarcoma viability, CellTiter-Glo ATP luminescence, 48 h; Potency, µM (doses to about 46.1 µM), inactives show at the top dose activity, negative = less viability, actives largely listed as cytotoxic; hit rate 1.6% among 360,000;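 also: NT is the 2HG producing partner of a matched IDH1 knockdown line; 0% = DMSO-treated cells and -100% = media-only wells without cells; nearly all actives have a fitted effect of over 55% in size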
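HT-1080-NT; 750 cells/well; 5% FBS RPMI; 48 h compound, 37 degrees C; CellTiter-Glo luminescence; curve fitting and curve-class assignment.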
KB-V1 cytotox: qHTS assay for MDR1-selective chemotherapeutics: Primary screen using the drug-selected MDR subline cells KB-V1; KB-V1 MDR cells viability, CellTiter-Glo, 72 h; Potency, µM (titrated, usually from 46.1 µM), most hits filed as cytotoxic; hit rate 3.4% among 400,000; AID 1347076, 2019; also: nearly all actives have a fitted effect of over 60% in size
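KB-V1 MDR subline cells in DMEM (phenol-red free, 10% FBS) exposed to compounds in qHTS concentration series for 72 h at 37 degrees C. Viability read by CellTiter-Glo luminescence; concentration-effect curves fitted after normalization and correction.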
HT1080 IDH1KD tx: qHTS for induction of synthetic lethality in tumor cells producing 2HG: qHTS for the HT-1080-IDH1KD cell line; Potency, µM (titrated, usually from 46.1 µM), for inactives: at the highest dose activity, negative = toxicity, hits mostly cytotoxic; HT-1080 IDH1 knockdown viability, ATP luminescence, 48 h; hit rate 2% among 360,000;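 also: 0% = DMSO wells and -100% = cell-free medium wells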
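Knockdown cells (IDH1KD HT-1080) received compounds 2 h after plating at 750 cells/well and were kept 48 h at 37 °C in 5% FBS RPMI. A CellTiter-Glo luminescence read gave % activity for curve fitting.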
DT40 TDP1 no CPT: qHTS for Inhibitors of human tyrosyl-DNA phosphodiesterase 1 (TDP1): qHTS in cells in absence of CPT | DT40 Tdp1-/- hTDP1 cells, no CPT, ATP luminescence, 48 h | Potency, µM (series often up to 46.2 µM), without a hit: at the top dose activity change, negative = growth inhibition, most hits filed as inhibitors | hit rate 15% among 420,000 | AID 686978, 2013; also: nearly all actives have a fitted effect of over 55% in size
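A cellular qHTS used chicken DT40 cells lacking endogenous Tdp1 but carrying stably transfected human TDP1. Compounds were applied without camptothecin, and cell growth kinetics were judged by ATP-dependent luminescence after ≥48 hr.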
DT40 TDP1 CPT: qHTS for Inhibitors of human tyrosyl-DNA phosphodiesterase 1 (TDP1): qHTS in cells in presence of CPT. chicken DT40 Tdp1-/-;hTDP1 cells + 20 nM CPT, ATP luminescence, 48 h. Potency, µM (highest dose often 46.2 µM), without a hit: top-dose activity change, negative = growth inhibition, usual class: inhibitors. hit rate 12% among 420,000. AID 686979, 2013; also: nearly all actives have a fitted effect of over 55% in size
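Chicken DT40 Tdp1-/- cells complemented with human TDP1, 400 cells/well, exposed to compounds plus 20 nM camptothecin for at least 48 h at 37 C; viability read as ATP content by CellTiter-Glo luminescence.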
The depositor's hits bear a star; i = inactive; ? = inconclusive; . = no result given. Sampled rows, rich in hits. Any-hit rate of the full collection: about 19%. Calls follow the shape of the dose curve; as a rule, active = well fitted curve in the direction sought with a large enough effect; inconclusive = small, poorly fitted or top-dose-only effect, or another doubt; inactive = no such curve, though single readings can be large; an effect the other way counts as inactive or inconclusive. Unless noted, % is scaled to controls: 0 for no effect and ±100 for the full control effect; potency is read from the fitted curve at half-maximal effect.

SMILES	KB-3-1 tox	HT1080NT lethal	KB-V1 cytotox	HT1080 IDH1KD tx	DT40 TDP1 no CPT	DT40 TDP1 CPT
Cc1cccc2c1-c1sc(C(=O)NCCc3ccc(Cl)cc3)cc1CO2	?	.	?	.	7.31µM*	13µM*
CC1=C(C(=O)Nc2ccccc2)C(c2ccccc2Cl)n2ncc(C(=O)Nc3cccc(C)c3)c2N1 (centres undefined)	.	.	.	.	18.4µM*	?
Cc1ccc(C(C(=O)NC2CCCCC2)N(C(=O)Cc2c[nH]c3ccccc23)c2ccccc2C)o1 (centres undefined)	?	14.6µM*	?	23.1µM*	20.6µM*	25.9µM*
CNC(=O)NC(=O)CSc1ccc(S(=O)(=O)N(C)C2CCCCC2)cn1	i	-7.2%	?	-7.1%	?	-9.9%
COc1ccc(C(O)c2nc(-c3ccc(Cl)cc3)cs2)cc1 (centres undefined)	?	-24.9%	?	?	?	-61.4%
CN1c2ccccc2-c2nc(SCC(=O)Nc3ccccc3)ncc2S1(=O)=O	i	.	?	.	18.4µM*	?
CCCCCCC(=O)N(O)C1CC(=O)N(c2ccc(F)cc2)C1=O (centres undefined)	i	16.4µM*	i	?	2.91µM*	1.64µM*
CCc1ccccc1NC(=O)CN(C)C(=O)CSc1nnc(Nc2cccc(C)c2)s1	i	6.4%	?	5.5%	?	-10.9%
COc1ccc(C(C)=O)cc1CC1(C)C(=O)Nc2ccc(OC(F)(F)F)cc21 (centres undefined)	i	-10.0%	i	0.0%	?	?
Cc1cccc(Cn2c(SCc3ccc(C(=O)NCc4ccccc4F)cc3)nc3cccnc32)c1	?	.	14.6µM*	.	20.6µM*	?
COc1ccc(-c2csc(C3=C(O)CN(Cc4ccc(Cl)cc4)C3=N)n2)cc1OC	i	-0.4%	i	?	-29.7%	-11.6%
CCN(CC)c1ccc(NC(=O)CCc2c(C)nc3ncnn3c2C)c(C)c1	i	.	i	.	?	-1.1%
COc1ccccc1NC(=O)CSc1ncc2c(n1)-c1cc(Cl)ccc1N(C)S2(=O)=O	i	.	?	.	10.3µM*	7.31µM*
COc1cccc(Cn2nnc(C(=O)Nc3cc(C)ccc3OC)c2N)c1	i	-15.8%	i	?	-25.8%	25.9µM*
CCOc1ccc2nc(N(Cc3cccnc3)C(=O)c3ccco3)sc2c1	.	.	.	.	-13.4%	-7.7%
Cc1nc(NC(=S)NC(=O)c2ccccc2)sc1C(=O)N(C)C	i	-2.3%	i	1.7%	-9.4%	-6.6%
Cc1ccc(-c2c[n+](CC(=O)Nc3cc(=O)n(C)c(=O)n3C)c3n2CCC3)cc1	?	-5.0%	i	-7.7%	14.6µM*	?
CCCCCCNc1nc(NCc2ccco2)nc(OCC)n1	?	-17.1%	?	-22.1%	18.4µM*	20.6µM*
COc1ccc(O)c(C(=O)c2cc(C#N)c(=O)n(Cc3ccccc3)c2)c1	i	-3.1%	?	-11.2%	?	?
CCCCOC(=O)c1sc2nc(N3CCOCC3)c3c(c2c1N)CC(C)(C)OC3	?	5.6%	i	7.9%	-11.5%	-2.2%
Cc1ccccc1-c1nc(-c2ccc(Br)o2)no1	i	-0.7%	i	0.1%	4.6%	25.5%
CCCCn1c(N)c(N(CCOC)C(=O)c2cc(Cl)nc3ccccc23)c(=O)[nH]c1=O	?	-0.5%	i	-0.7%	2.3%	3.3%
CC(C)N1CCN(CC2COc3ccccc3O2)CC1 (centres undefined)	i	-5.4%	i	6.2%	-9.2%	-0.3%
Cc1ccc(NC(=O)COC(=O)C2COc3ccccc3O2)cc1 (centres undefined)	i	9.7%	?	0.1%	21.1%	-2.3%
Cc1ccc(C)c(N(C(=O)Cc2cccs2)C(C(=O)NC2CCCC2)c2ccc(C)o2)c1 (centres undefined)	i	-2.2%	?	5.8%	13µM*	23.1µM*
SMILES	KB-3-1 tox	HT1080NT lethal	KB-V1 cytotox	HT1080 IDH1KD tx	DT40 TDP1 no CPT	DT40 TDP1 CPT
CCCOc1ccc(C(=O)NNC(=S)NC(=O)c2ccccc2)cc1	i	?	i	?	16.4µM*	?
Cc1cc(C)c(C(CC(=O)c2cccs2)C(C#N)C#N)c(C)c1 (centres undefined)	?	?	i	?	25.9µM*	?
Cc1cc(C)cc(NC(=O)Cn2c(=O)oc3cc(S(=O)(=O)N4CCC(C)CC4)ccc32)c1	i	?	i	?	14.6µM*	6.51µM*
Cc1ccc(SC[C@H](Cc2ccccc2)N2CC[C@@H](NC(=O)OCc3ccccc3)CCC2=O)cc1	?	.	?	.	12.6µM*	17.8µM*
Cc1ccccc1C(=O)Nc1ccc2nc3n(c(=O)c2c1)CCCC3	i	1.1%	i	8.5%	-18.4%	-14.4%
CSc1ccc(/C=N/NC(=O)c2ccccc2Cl)cc1	?	?	?	?	13µM*	16.4µM*
CC(=O)c1c(C(C)=O)c(C)n(Cc2ccccc2)c1C	i	3.9%	20.6µM*	-3.6%	?	-18.8%
C/C(=N\NC(=O)c1nnn(-c2nonc2N)c1-c1ccccc1)c1ccccc1O	?	?	i	1.84µM*	1.46µM*	2.31µM*
Cc1ccccc1-n1nc(C)c2cc(C(=O)N3CCN(S(=O)(=O)c4ccccc4)CC3)sc21	i	9.1%	23.1µM*	11.2%	-25.9%	0.8%
CCCc1cc(=O)[nH]c(SCC(=O)c2cc(C)n(-c3c(C)n(C)n(-c4ccccc4)c3=O)c2C)n1	i	5.9%	i	14.8%	-4.7%	11.5%
Cc1cc(S(=O)(=O)NCc2cccnc2)ccc1-n1cnnn1	i	-2.7%	i	0.0%	-13.6%	-17.2%
Cc1oc2ncn(C)c(=O)c2c1C(=O)N1CCN(c2cccc(C(F)(F)F)c2)CC1	i	.	i	.	-18.3%	-18.5%
CCOc1ccc(NC(=O)C(=O)NCCc2sc(-c3ccc(C)cc3)nc2C)cc1	i	.	i	.	.	.

Screening data as filed in PubChem BioAssay.
